The structures appear in SMILES notation.

A short description of test [1]: qHTS profiling of the MIPE4 collection as inhibitors of Plasmodium falciparum (3D7) proliferation (AID 743344).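 Note: scaled between DMSO vehicle wells and 0.29 µM artemisinin as full inhibition.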 Particulars: P. falciparum 3D7 in erythrocytes, SYBR Green DNA fluorescence, 72 h; at 28.5 µM unless noted. Summed up: (§1)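 Parasite DNA was quantified by SYBR Green I fluorescence (ex 485, em 535 nm) after overnight lysis in saponin/Triton buffer at room temperature. Cultures at 0.3% parasitemia and 2.5% hematocrit were first exposed to compound for 72 h at 37 C; signals were normalised to artemisinin (0.29 uM) and vehicle wells.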
For orientation: In qHTS, concentration-response curves come from the screen itself.

The nature of test [2]: qHTS profiling of the MIPE4 collection as inhibitors of Plasmodium falciparum (DD2) proliferation (AID 743345). As to conditions: P. falciparum Dd2 in erythrocytes, SYBR Green DNA, 72 h; at 28.5 µM unless noted. Summed up: as §1
Test [3] can be described thus: qHTS profiling of the MIPE4 collection as inhibitors of Plasmodium falciparum (DD2) proliferation (Rep 2) (AID 743346). As to conditions: P. falciparum Dd2 in erythrocytes, SYBR Green DNA, 72 h; at 28.5 µM unless noted. The essentials:
as §1

The nature of test [4]: qHTS profiling of the MIPE4 collection as inhibitors of Plasmodium falciparum (HB3) proliferation (AID 743347).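 Note: plate controls were DMSO vehicle wells for no effect and artemisinin wells for full effect.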 Particulars: P. falciparum HB3 in erythrocytes, SYBR Green DNA, 72 h; at 28.5 µM unless noted. Summed up:
as §1

Test [5] is described as follows: High-throughput drug toxicity screening in the BPDCN cell line Gen2.2 (AID 1224824).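 Note: cells exposed to compounds for 48 h before reading.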 Particulars: Gen2.2 BPDCN cells; at 45.8 µM (top of the series) unless noted. Summed up:
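Readout is ATP luminescence from Gen2.2 cells after two days of drug exposure in serum-containing medium at 37 °C. Values express percent activity, with vehicle defining full signal and 9.2 uM bortezomib defining zero.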

The nature of test [6]: High-throughput drug toxicity screening in the BPDCN cell line Cal-1 (AID 1224825). Particulars: Cal-1 BPDCN cell viability, qHTS; at 45.8 µM (top of the series) unless noted. The essentials: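 CellTiter-Glo luminescence after 48 h compound exposure; percent activity scaled with DMSO as 100% and bortezomib (9.2 uM final) as 0%. Cal-1 cells seeded at 500/well in RPMI, 10% FBS, no phenol red.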

A short description of test [7]: qHTS profiling for inhibitors of Plasmodium falciparum (3D7) proliferation (AID 743322).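 Note: infected erythrocytes exposed to compound for 72 h before lysis; 100% = DMSO vehicle wells and 0% = 0.29 µM artemisinin.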 As to conditions: P. falciparum 3D7 proliferation; at 28.7 µM (top of the series). Summed up:
as §1

Test [8] can be described thus: qHTS profiling for inhibitors of Plasmodium falciparum (DD2) proliferation (AID 743323). Particulars: lower = more inhibition; at 28.7 µM (top of the series). Summed up:
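Parasite proliferation measured via DNA-dye fluorescence, as uninfected erythrocytes lack DNA. Cultures at 0.3% parasitemia and 2.5% hematocrit incubated 72 h with compound; signal scaled between vehicle and 0.29 uM artemisinin wells.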

The nature of test [9]: qHTS profiling for inhibitors of Plasmodium falciparum (HB3) proliferation (AID 743324).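 Note: 100% = DMSO vehicle wells and 0% = artemisinin-treated control wells.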 Particulars: Plasmodium falciparum HB3 blood-stage proliferation; at 28.7 µM (top of the series). Summed up:
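SYBR Green fluorescence (485 ex/535 em) of lysed cultures, incubated overnight at room temperature in the dark, quantifies parasite DNA. Infected erythrocytes at 0.3% parasitemia and 2.5% hematocrit were exposed 72 h; values normalized to DMSO and 0.29 uM artemisinin controls.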

In turn, `O=C(Nc1cn[nH]c1-c1nc2ccc(CN3CCOCC3)cc2[nH]1)NC1CC1` had a parasite growth, % of DMSO control in test [1] of 5.31%. For the same molecule, the parasite growth remaining, % of DMSO control (lower = more inhibition) in [2] is 12.9%. In test [3], the parasite growth, % of control (lower = inhibition) came to 8.07%. Further, the growth, % of control in test [4] stood at 4.19%. Besides, the cell viability, % of control (lower = more cytotoxic) in [5] is 4.46%. Besides, the viability (% of control) in [6] was 3.55%.
With `CCS(=O)(=O)c1cccc(-c2cc(C(=O)NC3CCN(C)CC3)c(C)c3[nH]c4ncc(C)cc4c23)c1`, in [1], the parasite growth, % of DMSO control stood at 5.84%. The parasite growth remaining, % of DMSO control (lower = more inhibition) in test [2] was determined as 9.76%. Moreover, in test [3], the parasite growth, % of control (lower = inhibition) came to 15.1%. The molecule also came in with a growth, % of control in test [4] of 7.05%. In test [5], the cell viability, % of control (lower = more cytotoxic) amounted to 7.25%. In addition, in test [6], the viability (% of control) was 2.47%.
For `CCn1cc(-c2ccnc3[nH]c(-c4cccc(CN(C)C)c4)cc23)c(-c2ccc(NC(=O)N(C)C)cc2)n1`, the parasite growth, % of DMSO control in test [1] stood at 5%. Moreover, the parasite growth remaining, % of DMSO control (lower = more inhibition) in [2] came to 8.23%. In test [3], this molecule came in with a parasite growth, % of control (lower = inhibition) of 9.35%. Besides, in test [4], the growth, % of control was found to be 5.95%. In [5], the cell viability, % of control (lower = more cytotoxic) was 3.65%. In addition, the viability (% of control) in test [6] is 2.71%.
`CN(C)CC(C)(C)CNc1nn2c(-c3ccccc3)nnc2cc1C1CCC1` gave a parasite growth, % of DMSO control in [1] of 20%. For the same molecule, the parasite growth remaining, % of DMSO control (lower = more inhibition) in test [2] was 21.9%. In test [3], this molecule displayed a parasite growth, % of control (lower = inhibition) of 40.5%. In test [4], this molecule came in with a growth, % of control of 48.8%. For the same molecule, the cell viability, % of control (lower = more cytotoxic) in [5] was 13.9%. Further, the viability (% of control) in test [6] is 3.65%.
As for `COc1ccc2c(OCc3nnc4ccc(-c5ccccc5)nn34)ccnc2c1`, in test [1], the parasite growth, % of DMSO control came out at 53.1%. Also, the parasite growth remaining, % of DMSO control (lower = more inhibition) in test [2] came to 97.5%. This molecule came in with a parasite growth, % of control (lower = inhibition) in test [3] of 67%. Besides, the growth, % of control in test [4] stood at 59.2%. The cell viability, % of control (lower = more cytotoxic) in test [5] was determined as 170%. Also, the viability (% of control) in test [6] stood at 105%.
Take `COc1cc(Nc2ncc(F)c(Nc3ccc4c(n3)N(COP(=O)(O)O)C(=O)C(C)(C)O4)n2)cc(OC)c1OC`: the parasite growth, % of DMSO control in test [1] worked out at 19.5%. In addition, the parasite growth remaining, % of DMSO control (lower = more inhibition) in test [2] worked out at 87.2%. Besides, the parasite growth, % of control (lower = inhibition) in test [3] was 22.9%. In [4], the growth, % of control was 11.1%. In test [5], the cell viability, % of control (lower = more cytotoxic) came to 56.3%. The viability (% of control) in test [6] was 10.3%.
On to `Cc1ccc(NC(=O)C2(c3ccc4c(c3)OC(F)(F)O4)CC2)nc1-c1cccc(C(=O)O)c1`, for which the parasite growth, % of DMSO control in [1] was 7.25%. Further, the parasite growth remaining, % of DMSO control (lower = more inhibition) in test [2] came out at 6.69%. In test [3], this molecule gave a parasite growth, % of control (lower = inhibition) of 7.61%. The same molecule returned a growth, % of control in test [4] of 5.22%. The cell viability, % of control (lower = more cytotoxic) in test [5] is 8.23%. For the same molecule, the viability (% of control) in test [6] was found to be 6.82%.
Consider `COc1c(OCCCN2CCOCC2)ccc2c3n(c(=NC(=O)c4cnc(N)nc4)nc12)CCN3`, for which the parasite growth, % of DMSO control in [1] stood at 7.6% [at 9.64 µM]. In addition, in [2], the parasite growth remaining, % of DMSO control (lower = more inhibition) was determined as 12% [at 9.64 µM]. This molecule returned a parasite growth, % of control (lower = inhibition) in [3] of 16.8% [at 9.64 µM]. This molecule had a growth, % of control in [4] of 3.45% [at 9.64 µM]. The cell viability, % of control (lower = more cytotoxic) in [5] turned out to be 37.7% [at 23.2 µM]. Besides, the viability (% of control) in test [6] was 69.2% [at 23.2 µM].
The molecule `CN(C)CCCN=c1c2ccccc2n(C)c2[nH]c(=O)n(C)c(=O)c12` had a remaining parasite growth % (stronger effect = lower value) in test [7] of 5.55%. In test [8], this molecule had an activity, percent of control of 15.1%. For the same molecule, in [9], the remaining proliferation (% of control), lower = more inhibition was 3.8%. The molecule also came in with a parasite growth, % of DMSO control in test [1] of 5.98%. Also, the parasite growth remaining, % of DMSO control (lower = more inhibition) in test [2] was 10.8%. Also, the parasite growth, % of control (lower = inhibition) in [3] was determined as 9.14%. In test [4], the growth, % of control is 3%. Besides, in test [6], the viability (% of control) was found to be 4%.
On to `Cn1c2ccccc2c2c3c(c4c5ccccc5n(CCC#N)c4c21)CNC3=O`, for which the parasite growth, % of DMSO control in test [1] came to 16%. The molecule further showed a parasite growth remaining, % of DMSO control (lower = more inhibition) in test [2] of 7.7%. In test [3], this molecule showed a parasite growth, % of control (lower = inhibition) of 30.7%. In test [4], this molecule showed a growth, % of control of 54.6%. Also, in [5], the cell viability, % of control (lower = more cytotoxic) stood at 12.7%. The viability (% of control) in test [6] came out at 15.7%.
`CS(=O)(=O)c1ccc(-c2cnc(N)c(C(=O)Nc3ccccc3)n2)cc1` gave a parasite growth, % of DMSO control in test [1] of 7.85%. This molecule also displayed a parasite growth remaining, % of DMSO control (lower = more inhibition) in [2] of 9.88%. Besides, the parasite growth, % of control (lower = inhibition) in test [3] stood at 7.67%. The molecule further yielded a growth, % of control in [4] of 2.44%. The cell viability, % of control (lower = more cytotoxic) in test [5] was 99.6%. The viability (% of control) in [6] came to 41.5%.
As for `COc1cc2c(cc1-c1c(C)noc1C)ncc1[nH]c(=O)n([C@H](C)c3ccccn3)c12`, the parasite growth, % of DMSO control in [1] was 67.1%. Moreover, in test [2], the parasite growth remaining, % of DMSO control (lower = more inhibition) is 97.3%. This molecule also returned a parasite growth, % of control (lower = inhibition) in test [3] of 86.2%. The growth, % of control in [4] is 74.1%. The cell viability, % of control (lower = more cytotoxic) in test [5] turned out to be 65.5%. Further, the viability (% of control) in test [6] turned out to be 7.22%.
